According to PubChem BioAssay (Tox21):
Records with an inconclusive call do not appear. Unmarked numbers belong to inactive results. Activity calls are given as the source filed them. Calls follow the shape of the full dose curve.

molecular target: Thyrotropin receptor (Homo sapiens) (UniProt P16473); experiment: qHTS assay to identify small molecule agonists of the thyroid stimulating hormone receptor (TSHR) signaling pathway (AID 1224843); settings: TSHR-HEK293 cells, cAMP HTRF, agonist mode, 30 min; series mostly up to 92.4 µM; activation: at the top concentration; also: nearly all actives have a fitted effect of over 45% in size
Sequence (P16473 whole entry, looked up): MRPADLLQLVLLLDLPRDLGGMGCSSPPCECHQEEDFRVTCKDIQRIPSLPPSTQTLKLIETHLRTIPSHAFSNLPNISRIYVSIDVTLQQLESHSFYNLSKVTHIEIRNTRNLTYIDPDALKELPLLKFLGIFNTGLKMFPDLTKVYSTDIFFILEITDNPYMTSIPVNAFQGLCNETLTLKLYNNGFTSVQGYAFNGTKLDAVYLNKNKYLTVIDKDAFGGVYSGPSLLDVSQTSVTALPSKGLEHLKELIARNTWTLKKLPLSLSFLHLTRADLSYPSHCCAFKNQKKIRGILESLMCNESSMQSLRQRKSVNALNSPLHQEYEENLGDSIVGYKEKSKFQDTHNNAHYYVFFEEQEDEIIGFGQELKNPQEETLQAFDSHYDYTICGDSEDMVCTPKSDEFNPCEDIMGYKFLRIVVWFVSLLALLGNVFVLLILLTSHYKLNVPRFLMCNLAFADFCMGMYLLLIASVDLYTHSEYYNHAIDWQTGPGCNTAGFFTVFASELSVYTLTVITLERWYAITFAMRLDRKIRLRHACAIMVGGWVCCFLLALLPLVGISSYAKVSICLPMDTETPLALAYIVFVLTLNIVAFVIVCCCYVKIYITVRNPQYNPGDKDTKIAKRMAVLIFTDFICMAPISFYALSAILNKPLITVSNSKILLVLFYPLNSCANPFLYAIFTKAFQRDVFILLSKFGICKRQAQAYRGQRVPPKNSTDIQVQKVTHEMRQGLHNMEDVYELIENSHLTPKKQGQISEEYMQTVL
From the text: National Center for Advancing Translational Sciences [NCATS]
NIH Chemical Genomics Center [NCGC]
U.S. Environmental Protection Agency [EPA]
National Institutes of Environmental Health Sciences [NIEHS]
National Toxicology Program [NTP]
U.S. Food and Drug Administration [FDA]
TSHR is the receptor for thyrotropin (thyroid stimulating hormone or TSH), a member of the glycoprotein hormone family. TSH is released by the anterior pituitary gland and is the main regulator of thyroid gland growth and development. Upon binding circulating thyrotropin, a G-protein signal cascade activates adenylyl cyclase and […] cAMP concentration is increased. cAMP is a key second messenger involved extensively in cellular signal transduction pathways associated with the majority of G-protein coupled receptors (GPCRs). The activation of these GPCRs by neurotransmitters, lipids, nucleotides, peptides and hormones results in the activation or the inhibition of plasma membrane-bound adenylate cyclase through heterotrimeric G-proteins. A cell-based TSHR assay was used to screen the Tox21 10K library for compounds that can modulate TSHR in agonist mode.
Tox21 Assay Protocol Summary:
TSHR-Hek293 cells were dispensed at 800 cells/4uL/well in 1536-well white plates using a Multidrop dispenser. […] The plates were incubated at room temperature for 30 min. 2.5 ul/well of cAMP-d2 and 2.5ul/well of anti-cAMP-cryptate was added respectively into the assay plates using a Flying Reagent Dispenser. After 1 hr incubation at room temperature, the fluorescence intensity in the plates was measured using an Envision plate reader. Each test compound was measured at 15 concentrations and in triplicates.
% is scaled to controls: 0 for no effect and ±100 for the full control effect; potency is read from the fitted curve at half-maximal effect.

| SMILES | activation | Potency |
| --- | --- | --- |
| COP(=S)(OC)Oc1ccc([N+](=O)[O-])cc1Cl | 3.94% | – |
| CO/N=C(/C(=O)OC)c1ccccc1COc1ccccc1C | 7.13% | – |
| CCOC(=O)[C@]1(c2ccccc2)Oc2ccccc2[C@@H]1N | 3.43% | – |
| CC(=O)NC1CCSC1=O (stereo not given) | 1.77% [at 42.5 µM] | – |
| O=[N+]([O-])c1ccccc1CCl | -1.9% | – |
| C=CC(=O)OCCCCO | 4.52% | – |
| ClC=C(Cl)Cl | -1.74% | – |
| C=CC(=O)NCNC(=O)C=C | -8.27% | – |
| C=CC(=O)OC | -2.15% | – |
| C=CC(=O)OC(C)(C)C | 1.98% | – |
| CC(C)(CCl)C(=O)Cl | -2.81% | – |
| O=C(NC(=O)c1c(F)cccc1F)Nc1ccc(OC(F)(F)C(F)OC(F)(F)F)c(Cl)c1 (stereo not given) | -0.559% [at 42.5 µM] | – |
| CN1C(=O)NC(=O)C(C)(C2=CCCCC2)C1=O (stereo not given) | -0.0054% [at 42.5 µM] | – |
| NCC(CC(=O)O)c1ccc(Cl)cc1 (stereo not given) | 16.4% [at 0.349 µM] | – |
| C[C@H]1CNCCc2ccc(Cl)cc21 | -1.04% [at 42.5 µM] | – |
| CC1C(=O)C[C@]2(C(C)C)C[C@H]12 (stereo not given in full) | 6.79% | – |
| COP(=S)(OC)Oc1cc(Cl)c(I)cc1Cl | 9.13% | – |
| O=NN1CCCCCC1 | 1.08% | – |
| C=CCCl | -12.9% | – |
| CCOC(=O)CBr | 7.7% | – |

| SMILES | activation | Potency |
| --- | --- | --- |
| S=C=NCc1ccccc1 | -6.73% | – |
| CC/C(=N\OC/C=C/Cl)C1=C(O)CC(C2CCOCC2)CC1=O (stereo not given) | 7.34% | – |
| CC1CC(CC2CCC(N)C(C)C2)CCC1N (stereo not given) | -1.4% | – |
| OC(c1ccc(Cl)cc1)(c1ccc(Cl)cc1)c1cccnc1 | – | 30.6 µM (active) |
| C=C(C#N)CCC#N | 0.261% | – |
| CC(=O)[C@H]1CC[C@H]2[C@@H]3CC[C@H]4C[C@](C)(O)CC[C@]4(C)[C@H]3CC[C@]12C | 1.48% [at 42.5 µM] | – |
| O=[N+]([O-])c1cc(C(F)(F)F)cc([N+](=O)[O-])c1Cl | -7.06% | – |
| O=C(O)C(F)(F)C(F)(F)C(F)(F)C(F)(F)C(F)(F)C(F)(F)C(F)(F)C(F)(F)C(F)(F)F | 6.91% | – |
| Cc1ccccc1C(=O)Nc1cccc(OC(C)C)c1 | -17.7% | – |
| Clc1cccc2ccccc12 | -7.15% | – |
| CCN(C)N=O | 0.25% | – |
| O=C(O)CC(Cl)C(=O)O (stereo not given) | 0.261% | – |
| CCCCc1c(C)nc(NCC)nc1OS(=O)(=O)N(C)C | 12.8% | – |
| COC(=O)C(C)N(C(=O)Cc1ccccc1)c1c(C)cccc1C (stereo not given) | – | 27.3 µM (active) |
| CNC(C)Cc1ccccc1OC (stereo not given) | 3.49% [at 42.5 µM] | – |
| CC(C)N(CCC(C(N)=O)(c1ccccc1)c1ccccn1)C(C)C (stereo not given) | -5.53% [at 42.5 µM] | – |
| N#C/C(N)=C(/N)C#N | 10% | – |
| N#CCC#N | 10.3% | – |
| Cc1ccc2ccccc2c1 | -11.3% | – |
| Nc1nc(=S)[nH][nH]1 | -6.1% | – |
